Test results: PubChem BioAssay (EPA / NIEHS)
Records with an inconclusive call do not appear. Active and inactive are the calls of the source. The calls were made as follows, unless noted: active = hit-call score of the fitted dose curve at least 0.9, where 1 is the maximum; inactive = score below 0.9.

Columns and labels:
[1] = molecular target: Estrogen-related receptor gamma (Homo sapiens) (UniProt P62508); assay: ATG_ERRg_TRANS: Attagene TRANS-FACTORIAL HepG2 Assay for human Estrogen-Related Receptor gamma (ERRg) (AID 2282977; active = hit-call score of the fitted dose curve at least 0.9, where 1 is the maximum;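 also: hits increase reporter signal over DMSO so potencies reflect activators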); conditions: HepG2 Attagene TRANS reporter, ERRg transactivation
Procedure, shortened: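 HepG2 cells transiently transfected with multiplexed GAL4-UAS reporter units and chimeric NR-Gal4 constructs were exposed to test chemicals for 24 h. Reporter mRNA was measured by RT-PCR, 6-FAM primer extension, HpaI digestion and capillary electrophoresis; gain-of-signal versus DMSO.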

[2] = molecular target: Glucocorticoid receptor (Homo sapiens) (UniProt P04150); assay: ATG_GR_TRANS: Attagene TRANS-FACTORIAL HepG2 Assay for human Glucocorticoid Receptor (GR) (AID 2282978; active = hit-call score of the fitted dose curve at least 0.9, where 1 is the maximum;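 also: activators score as hits since higher reporter transcript over DMSO is fitted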); conditions: HepG2 Attagene TRANS GR reporter, mRNA transcription
Procedure, shortened: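 Transiently transfected HepG2 cells express chimeric NR-GAL4 proteins acting on GAL4-UAS reporter units. Compounds are applied for 24 h. mRNA induction over DMSO is measured by capillary electrophoresis.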

[3] = molecular target: Oxysterols receptor LXR-alpha (Homo sapiens) (UniProt Q13133); assay: ATG_LXRa_TRANS: Attagene TRANS-FACTORIAL HepG2 Assay for human Liver X Receptor alpha (LXRa) (AID 2282980; active = hit-call score of the fitted dose curve at least 0.9, where 1 is the maximum); conditions: HepG2 Attagene TRANS reporter, LXRa transactivation
Procedure, shortened: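 HepG2 cells were transiently transfected with multiplexed reporter units driven by chimeric LXRa–GAL4 fusion proteins, then dosed for 24 h. Reporter mRNA was quantified by RT-PCR, fluorescent labelling and capillary electrophoresis; gain of signal fitted against DMSO baseline.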

[4] = molecular target: Oxysterols receptor LXR-beta (Homo sapiens) (UniProt P55055); assay: ATG_LXRb_TRANS: Attagene TRANS-FACTORIAL HepG2 Assay for human Liver X Receptor beta (LXRb) (AID 2282981; active = hit-call score of the fitted dose curve at least 0.9, where 1 is the maximum); conditions: HepG2 Attagene TRANS GAL4-LXRb reporter, mRNA
Procedure, shortened: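 HepG2 cells transiently transfected with multiple reporter transcription units carrying chimeric NR-Gal4 proteins acting on GAL4-UAS reporters; compound exposure 24 h. Reporter mRNA quantified by RT-PCR, 6-FAM labelling, HpaI digestion and capillary electrophoresis; gain of signal versus DMSO.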

[5] = molecular target: Hepatocyte nuclear factor 4-alpha (Homo sapiens) (UniProt P41235); assay: ATG_HNF4a_TRANS: Attagene TRANS-FACTORIAL HepG2 Assay for human Hepatocyte Nuclear Factor 4 alpha (HNF4a) (AID 2282982; active = hit-call score of the fitted dose curve at least 0.9, where 1 is the maximum); conditions: HepG2 HNF4a transactivation reporter, mRNA readout
Procedure, shortened: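 HepG2 cells transiently transfected with multiplexed GAL4-UAS reporter units responsive to chimeric NR-GAL4 proteins; compound exposure 24 h. Reporter mRNA quantified by RT-PCR, 6-FAM labelling, HpaI digestion and capillary electrophoresis; gain of signal versus DMSO baseline.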

[6] = ATG_M_06_TRANS: Attagene TRANS-FACTORIAL HepG2 Assay for M06 Transcription Factor (Internal Marker) (AID 2282983; active = hit-call score of the fitted dose curve at least 0.9, where 1 is the maximum); conditions: HepG2 Attagene TRANS M06 internal marker reporter
Procedure, shortened: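 HepG2 cells transiently transfected with multiplexed GAL4-UAS reporter transcription units; after 24 h compound exposure, reporter mRNA measured by RT-PCR, FAM-labelled primer extension, HpaI digestion and capillary electrophoresis. Gain-of-signal fitted versus DMSO baseline; background control readout.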

[7] = ATG_M_32_TRANS: Attagene TRANS-FACTORIAL HepG2 Assay for M32 Transcription Factor (Internal Marker) (AID 2282984; active = hit-call score of the fitted dose curve at least 0.9, where 1 is the maximum); conditions: HepG2 Attagene TRANS M32 internal marker reporter
Procedure, shortened: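 HepG2 cells transiently transfected with multiple GAL4-UAS reporter transcription units, dosed for 24 hours; reporter mRNA quantified by RT-PCR, 6-FAM primer extension, HpaI digestion and capillary electrophoresis. Gain-of-signal fitted versus DMSO baseline; internal background-control marker.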

[8] = molecular target: Nuclear receptor subfamily 4 group A member 2 (Homo sapiens) (UniProt P43354); assay: ATG_NURR1_TRANS: Attagene TRANS-FACTORIAL HepG2 Assay for human Nuclear Receptor Related Protein 1 (NURR1) (AID 2282985; active = hit-call score of the fitted dose curve at least 0.9, where 1 is the maximum); conditions: HepG2 Attagene TRANS reporter, mRNA readout
Procedure, shortened: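 HepG2 cells transiently transfected with GAL4-UAS reporter units and chimeric NR-Gal4 constructs; chemical exposure 24 h. Reporter mRNA quantified by RT-PCR, fluorescent labelling and capillary electrophoresis; gain of signal fitted relative to DMSO baseline.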

[9] = molecular target: Transcriptional activator Myb (Homo sapiens) (UniProt P10242); assay: ATG_Myb_CIS: Attagene CIS-FACTORIAL HepG2 Assay for human Myeloblastosis (Myb) Proto-Oncogene Transcription Factor (AID 2282986); conditions: HepG2 Attagene CIS-FACTORIAL Myb reporter transcription; actives raise or lower the signal
Procedure, shortened: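 Using HepG2 liver cells bearing transiently transfected cis-promoter reporter constructs, the assay measures induction or loss of reporter mRNA after 24 hours of dosing. Detection used fluorescently labeled RT-PCR products separated by capillary electrophoresis.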

[10] = molecular target: Nuclear respiratory factor 1 (Homo sapiens) (UniProt Q16656); assay: ATG_NRF1_CIS: Attagene CIS-FACTORIAL HepG2 Assay for human Nuclear Respiratory Factor 1 (NRF1) Orphan Gene (AID 2282987); conditions: HepG2 NRF1 cis-element reporter, Attagene multiplex; actives raise or lower the signal
Procedure, shortened: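 Reporter mRNA induction or loss in HepG2 cells after 24 h dosing; cis-regulated reporter constructs report endogenous transcription-factor activity. Quantified by RT-PCR/capillary electrophoresis fluorescence, DMSO-referenced.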

[11] = ATG_NFI_CIS: Attagene CIS-FACTORIAL HepG2 Assay for human Nuclear Factor I (NFI) (AID 2282989); conditions: HepG2 cis-regulatory reporter, NFI response element transcription; actives raise or lower the signal
Procedure, shortened: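 Reporter transcripts were measured by RT-PCR with fluorescent primer extension and capillary electrophoresis 24 h post-treatment. HepG2 cells carried transiently transfected cis-regulated reporter constructs reporting endogenous factor activity; gain or loss fitted against DMSO baseline.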

[12] = molecular target: Myc proto-oncogene protein (Homo sapiens) (UniProt P01106); assay: ATG_Myc_CIS: Attagene CIS-FACTORIAL HepG2 Assay for human Myelocytomatosis (Myc) Proto-Oncogene Transcription Factor (AID 2282990); conditions: HepG2, Attagene cis-reporter transcription factor activity; actives raise or lower the signal
Procedure, shortened: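 Multiplexed cis-reporter transcription in HepG2 cells after 24 h chemical treatment. Reporter mRNA measured by RT-PCR and capillary electrophoresis fluorescence; activity fitted bidirectionally against DMSO control.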

[13] = ATG_NF_kB_CIS: Attagene CIS-FACTORIAL HepG2 Assay for human Nuclear Factor Kappa B (NF-kB) (AID 2282991); conditions: HepG2 Attagene cis-factorial NF-kB reporter mRNA; actives raise or lower the signal
Procedure, shortened: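 DMSO served as negative control and baseline for bidirectional curve fitting. Transiently transfected HepG2 cells were dosed for 24 h, then reporter transcripts were measured by RT-PCR with capillary electrophoresis detection.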

[14] = ATG_NRF2_ARE_CIS: Attagene CIS-FACTORIAL HepG2 Assay for human Nuclear Factor Erythroid 2 Related Factor 2 (NFR2) response to Antioxidant Response Elements (ARE) (AID 2282992); conditions: HepG2 Attagene ARE/NRF2 reporter, transcription factor activity; actives raise or lower the signal
Procedure, shortened: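 Multiplexed reporter mRNA profiling in HepG2 after a 24 h chemical exposure. Curves fitted in both directions relative to DMSO negative control.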

[15] = ATG_Oct_MLP_CIS: Attagene CIS-FACTORIAL HepG2 Assay for human Octamer-Binding Transcription Factor (Oct) (AID 2282993); conditions: HepG2 Attagene cis-factorial Oct reporter, mRNA; actives raise or lower the signal
Procedure, shortened: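 Readout is reporter transcript level from RT-PCR with fluorescent primer extension and capillary electrophoresis, fitted in both directions against DMSO. Transfected HepG2 reporter units report endogenous factor activity after 24 h dosing.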

[16] = molecular target: Cellular tumor antigen p53 (Homo sapiens) (UniProt P04637); assay: ATG_p53_CIS: Attagene CIS-FACTORIAL HepG2 Assay for human p53 Transcription Factor (AID 2282994); conditions: HepG2 p53 cis-element reporter, Attagene mRNA; actives raise or lower the signal
Procedure, shortened: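 Multiplexed reporter mRNA assay in human HepG2 liver cells; cis-regulated units report endogenous factor activity. Values come from bidirectional curve fitting against DMSO negative control after 24 h treatment.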

[17] = BSK_3C_TissueFactor: BioMAP Diversity Plus: 3C Assay for Tissue Factor Biomarker Activity (AID 2282997); conditions: BioMAP 3C HUVEC, tissue factor biomarker readout; actives raise or lower the signal
Procedure, shortened: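 Primary human umbilical vein endothelial cells in the 3C system were exposed to test chemical for 24 h, then Tissue Factor measured by ELISA. Activity was fitted bidirectionally against DMSO as negative control and baseline.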

[18] = BSK_3C_uPAR: BioMAP Diversity Plus: 3C Assay for Urokinase-type plasminogen activator receptor (uPAR) Biomarker Activity (AID 2282998); conditions: BioMAP 3C HUVEC, uPAR biomarker ELISA; actives raise or lower the signal
Procedure, shortened: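 Cell-surface uPAR on HUVEC (3C system) read by ELISA at 24 h post-treatment, with DMSO as baseline and fitting in both directions. Parallel cultures stained with SRB to flag overt cytotoxicity.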

[19] = BSK_3C_VCAM1: BioMAP Diversity Plus: 3C Assay for Vascular cell adhesion molecule 1 (VCAM1) Biomarker Activity (AID 2282999); conditions: BioMAP 3C HUVEC, VCAM1 ELISA, cytokine-stimulated; actives raise or lower the signal
Procedure, shortened: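 Human umbilical vein endothelial cells were dosed with compound for 24 h, after which cell-surface VCAM-1 was quantified by ELISA. Bidirectional curve fitting used DMSO as negative control and activity baseline.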

[20] = molecular target: Bile acid receptor (Homo sapiens) (UniProt Q96RI1); assay: ATG_FXR_TRANS: Attagene TRANS-FACTORIAL HepG2 Assay for Farnesoid X Receptor (FXR) (AID 2282979; active = hit-call score of the fitted dose curve at least 0.9, where 1 is the maximum;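 also: hits raise reporter mRNA above DMSO so AC50 marks FXR activation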); conditions: HepG2 Attagene TRANS FXR-GAL4 reporter transcription
Procedure, shortened: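 HepG2 cells transiently transfected with reporter constructs in which a chimeric FXR-GAL4 protein drives a GAL4-UAS reporter; 24 h compound exposure. Reporter mRNA measured by RT-PCR, FAM labelling, HpaI digestion and capillary electrophoresis; gain-of-signal versus DMSO.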

Measured: AC50

Chain of Myc proto-oncogene protein (Homo sapiens) (P01106 whole entry, looked up): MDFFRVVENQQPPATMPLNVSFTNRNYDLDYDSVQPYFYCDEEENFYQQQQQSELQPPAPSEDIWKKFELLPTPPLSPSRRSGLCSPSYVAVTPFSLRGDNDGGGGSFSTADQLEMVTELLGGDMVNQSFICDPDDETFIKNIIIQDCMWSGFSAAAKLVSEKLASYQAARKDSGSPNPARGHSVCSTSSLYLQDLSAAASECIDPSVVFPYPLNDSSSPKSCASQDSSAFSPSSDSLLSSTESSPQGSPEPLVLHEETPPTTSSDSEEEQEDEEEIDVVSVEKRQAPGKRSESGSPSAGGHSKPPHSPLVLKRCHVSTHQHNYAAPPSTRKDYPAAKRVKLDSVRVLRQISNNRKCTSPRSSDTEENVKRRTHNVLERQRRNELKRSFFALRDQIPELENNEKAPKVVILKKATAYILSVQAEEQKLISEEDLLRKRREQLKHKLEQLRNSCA
Chain of Cellular tumor antigen p53 (Homo sapiens) (P04637 whole entry, looked up): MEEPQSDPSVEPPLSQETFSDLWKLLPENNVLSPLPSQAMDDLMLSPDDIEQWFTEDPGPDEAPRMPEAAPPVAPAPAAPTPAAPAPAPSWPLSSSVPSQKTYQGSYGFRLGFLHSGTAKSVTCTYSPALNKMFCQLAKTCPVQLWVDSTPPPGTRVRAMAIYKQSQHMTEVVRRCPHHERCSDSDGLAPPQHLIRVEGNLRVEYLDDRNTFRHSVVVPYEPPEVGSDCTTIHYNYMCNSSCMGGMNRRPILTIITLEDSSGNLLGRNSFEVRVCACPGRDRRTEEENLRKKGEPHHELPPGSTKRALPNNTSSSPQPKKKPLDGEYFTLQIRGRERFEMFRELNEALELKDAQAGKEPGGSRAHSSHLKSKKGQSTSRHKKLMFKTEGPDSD
Chain of Hepatocyte nuclear factor 4-alpha (Homo sapiens) (P41235 whole entry, looked up, the tested form may be a part): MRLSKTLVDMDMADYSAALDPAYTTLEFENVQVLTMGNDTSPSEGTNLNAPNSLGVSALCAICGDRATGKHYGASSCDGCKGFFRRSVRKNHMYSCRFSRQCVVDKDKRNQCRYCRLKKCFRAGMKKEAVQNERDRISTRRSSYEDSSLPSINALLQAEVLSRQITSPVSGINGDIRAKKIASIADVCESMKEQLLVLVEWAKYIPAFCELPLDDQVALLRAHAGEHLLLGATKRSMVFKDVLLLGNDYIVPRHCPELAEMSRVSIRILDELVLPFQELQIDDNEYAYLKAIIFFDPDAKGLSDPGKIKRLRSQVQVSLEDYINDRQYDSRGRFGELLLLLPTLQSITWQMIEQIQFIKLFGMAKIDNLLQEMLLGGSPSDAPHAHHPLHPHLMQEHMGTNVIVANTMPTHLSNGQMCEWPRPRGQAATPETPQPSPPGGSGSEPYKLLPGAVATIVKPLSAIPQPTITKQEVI
Chain of Bile acid receptor (Homo sapiens) (Q96RI1 whole entry, looked up, the tested form may be a part): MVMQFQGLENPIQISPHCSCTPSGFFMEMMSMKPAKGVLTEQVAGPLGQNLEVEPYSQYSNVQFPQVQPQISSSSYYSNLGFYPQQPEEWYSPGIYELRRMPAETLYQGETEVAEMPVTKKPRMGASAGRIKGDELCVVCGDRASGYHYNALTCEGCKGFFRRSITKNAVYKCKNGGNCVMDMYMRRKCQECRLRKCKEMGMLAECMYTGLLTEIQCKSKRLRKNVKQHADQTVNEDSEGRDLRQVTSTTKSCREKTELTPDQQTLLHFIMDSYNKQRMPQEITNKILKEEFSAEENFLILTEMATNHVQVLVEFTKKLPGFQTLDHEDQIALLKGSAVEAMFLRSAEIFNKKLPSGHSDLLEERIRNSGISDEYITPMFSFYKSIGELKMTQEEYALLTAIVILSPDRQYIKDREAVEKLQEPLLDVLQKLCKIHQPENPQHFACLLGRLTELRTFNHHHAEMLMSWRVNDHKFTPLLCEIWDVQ
Chain of Oxysterols receptor LXR-beta (Homo sapiens) (P55055 whole entry, looked up, the tested form may be a part): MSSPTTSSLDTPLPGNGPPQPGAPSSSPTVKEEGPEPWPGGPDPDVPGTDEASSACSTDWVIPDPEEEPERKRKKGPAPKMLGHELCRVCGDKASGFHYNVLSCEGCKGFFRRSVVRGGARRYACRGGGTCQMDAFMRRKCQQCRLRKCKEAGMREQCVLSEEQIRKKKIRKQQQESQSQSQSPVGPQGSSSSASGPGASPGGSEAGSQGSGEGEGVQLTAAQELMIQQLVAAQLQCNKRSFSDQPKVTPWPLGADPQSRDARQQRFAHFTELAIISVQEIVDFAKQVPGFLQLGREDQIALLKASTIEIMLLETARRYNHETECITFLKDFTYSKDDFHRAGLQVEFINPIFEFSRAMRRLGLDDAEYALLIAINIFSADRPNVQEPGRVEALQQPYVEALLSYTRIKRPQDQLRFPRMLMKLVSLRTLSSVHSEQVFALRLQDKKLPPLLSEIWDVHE
Chain of Nuclear receptor subfamily 4 group A member 2 (Homo sapiens) (P43354 whole entry, looked up, the tested form may be a part): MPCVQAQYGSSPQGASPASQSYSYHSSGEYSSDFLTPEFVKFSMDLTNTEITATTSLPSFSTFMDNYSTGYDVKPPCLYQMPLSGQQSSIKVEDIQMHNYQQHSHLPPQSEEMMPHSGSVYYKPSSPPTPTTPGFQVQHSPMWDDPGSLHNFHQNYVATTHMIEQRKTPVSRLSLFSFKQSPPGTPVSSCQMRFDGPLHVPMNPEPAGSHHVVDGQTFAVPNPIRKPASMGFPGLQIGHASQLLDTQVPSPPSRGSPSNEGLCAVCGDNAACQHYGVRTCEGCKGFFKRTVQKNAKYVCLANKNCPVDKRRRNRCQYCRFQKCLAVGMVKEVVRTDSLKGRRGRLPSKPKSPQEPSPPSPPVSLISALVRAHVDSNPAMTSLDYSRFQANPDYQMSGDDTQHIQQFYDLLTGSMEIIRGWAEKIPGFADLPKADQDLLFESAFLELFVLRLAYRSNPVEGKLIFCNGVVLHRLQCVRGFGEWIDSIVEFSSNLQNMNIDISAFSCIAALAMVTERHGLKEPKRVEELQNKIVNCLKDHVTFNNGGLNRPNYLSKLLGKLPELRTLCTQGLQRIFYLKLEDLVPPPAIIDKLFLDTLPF
Chain of Glucocorticoid receptor (Homo sapiens) (P04150 whole entry, looked up, the tested form may be a part): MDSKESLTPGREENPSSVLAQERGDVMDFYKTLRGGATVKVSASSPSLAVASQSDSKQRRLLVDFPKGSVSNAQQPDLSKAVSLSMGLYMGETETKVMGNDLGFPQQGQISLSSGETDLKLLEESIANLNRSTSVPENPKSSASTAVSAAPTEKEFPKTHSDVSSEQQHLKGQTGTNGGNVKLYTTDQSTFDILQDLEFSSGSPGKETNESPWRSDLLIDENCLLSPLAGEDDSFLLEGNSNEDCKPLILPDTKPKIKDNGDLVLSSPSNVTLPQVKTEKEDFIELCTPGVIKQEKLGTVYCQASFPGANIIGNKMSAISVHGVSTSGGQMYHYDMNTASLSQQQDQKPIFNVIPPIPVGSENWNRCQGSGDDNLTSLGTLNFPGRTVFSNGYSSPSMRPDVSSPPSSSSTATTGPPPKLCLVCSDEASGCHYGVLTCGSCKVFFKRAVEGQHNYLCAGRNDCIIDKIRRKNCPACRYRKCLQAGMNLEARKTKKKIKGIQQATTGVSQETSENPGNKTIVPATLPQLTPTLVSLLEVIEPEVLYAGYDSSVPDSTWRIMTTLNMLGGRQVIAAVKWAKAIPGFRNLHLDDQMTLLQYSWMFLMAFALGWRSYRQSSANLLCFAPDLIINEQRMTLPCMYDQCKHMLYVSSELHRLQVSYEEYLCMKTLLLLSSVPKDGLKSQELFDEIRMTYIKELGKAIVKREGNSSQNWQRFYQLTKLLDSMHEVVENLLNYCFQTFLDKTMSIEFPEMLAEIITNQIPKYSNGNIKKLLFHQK
Chain of Oxysterols receptor LXR-alpha (Homo sapiens) (Q13133 whole entry, looked up, the tested form may be a part): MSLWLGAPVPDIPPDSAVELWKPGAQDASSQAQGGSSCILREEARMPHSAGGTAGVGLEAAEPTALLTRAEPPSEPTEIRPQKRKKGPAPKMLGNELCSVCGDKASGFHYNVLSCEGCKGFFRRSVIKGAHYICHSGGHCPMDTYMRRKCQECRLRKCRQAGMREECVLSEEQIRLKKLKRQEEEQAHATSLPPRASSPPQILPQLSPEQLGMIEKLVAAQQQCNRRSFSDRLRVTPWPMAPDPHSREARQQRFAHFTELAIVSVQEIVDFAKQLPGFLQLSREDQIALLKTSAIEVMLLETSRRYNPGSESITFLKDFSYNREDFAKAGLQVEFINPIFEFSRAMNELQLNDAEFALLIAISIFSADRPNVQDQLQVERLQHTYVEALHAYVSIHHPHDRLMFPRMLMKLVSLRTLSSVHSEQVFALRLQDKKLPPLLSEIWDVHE
Chain of Nuclear respiratory factor 1 (Homo sapiens) (Q16656 whole entry, looked up): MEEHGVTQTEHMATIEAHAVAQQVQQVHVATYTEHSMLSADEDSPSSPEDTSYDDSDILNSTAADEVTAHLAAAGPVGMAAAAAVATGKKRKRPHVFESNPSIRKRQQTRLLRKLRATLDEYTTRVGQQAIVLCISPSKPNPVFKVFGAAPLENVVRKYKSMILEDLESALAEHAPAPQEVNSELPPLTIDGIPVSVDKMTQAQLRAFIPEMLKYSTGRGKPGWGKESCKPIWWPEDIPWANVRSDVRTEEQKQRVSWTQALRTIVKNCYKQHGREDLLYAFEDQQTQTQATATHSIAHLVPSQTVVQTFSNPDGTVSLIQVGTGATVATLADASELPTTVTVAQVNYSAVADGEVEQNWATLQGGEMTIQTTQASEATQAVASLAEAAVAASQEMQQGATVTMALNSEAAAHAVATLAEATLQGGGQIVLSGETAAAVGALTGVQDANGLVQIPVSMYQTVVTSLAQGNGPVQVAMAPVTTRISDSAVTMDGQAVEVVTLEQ

CC1=CC(C)C(C=O)CC1 (configuration not stated)
active: [14] 14.1 µM
not listed: [17] | [18] | [19] | [20]
inactive: all other assays above

CC(C)(c1ccccc1)c1ccc(Nc2ccc(C(C)(C)c3ccccc3)cc2)cc1
not listed: [5] | [7] | [17] | [18] | [19] | [20]
inactive: all other assays above

CC(CCC(=O)O)(c1ccc(O)cc1)c1ccc(O)cc1
not listed: [3] | [9] | [20]
inactive: all other assays above

CC(C)(CO)C(O)C(=O)NCCCO (configuration not stated)
not listed: [2] | [4] | [7] | [9] | [16] | [17] | [18] | [19]
inactive: all other assays above

CCN(CC)c1cccc(C)c1
not listed: [6] | [17] | [18] | [19] | [20]
inactive: all other assays above

CCCCC1C(=O)N(c2ccccc2)N(c2ccccc2)C1=O
active: [14] 6.46 µM | [18] 10.2 µM
not listed: [3] | [4] | [6]
inactive: all other assays above

CC(=O)OC1CCCCC1
not listed: [3] | [4] | [8] | [9] | [17] | [18] | [19]
inactive: all other assays above

CC(Cl)COP(=O)(OCC(C)Cl)OCC(C)Cl (configuration not stated)
not listed: [3] | [6] | [7] | [15] | [20]
inactive: all other assays above

CCOC(=O)C1=NN(c2ccc(Cl)cc2Cl)C(C)(C(=O)OCC)C1 (configuration not stated)
active: [8] 168 µM
not listed: [4] | [6]
inactive: all other assays above
